Screening data: PubChem, National Center for Advancing Translational Sciences (NCATS)
In the library only some 19% were active in any assay of this set; here they are far more common.
KB-3-1 tox: KB-3-1 parental cell cytotoxicity; KB-3-1 viability, CellTiter-Glo ATP luminescence, 72 h; Potency, µM (top dose mostly 46.1 µM), most hits filed as cytotoxic; 400,000 compounds, 1.4% hits; AID 1347075; note: nearly all actives have a fitted effect of over 60% in size
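Luminescent ATP read-out (CellTiter-Glo) measures survival of drug-naive KB-3-1 cells after 72 h compound exposure at 37 °C. Titration series was screened from lowest to highest concentration, with DMSO vehicle plates as background controls.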
KB-V1 cytotox: KB-V1 MDR subline cytotoxicity; KB-V1 MDR cells viability, CellTiter-Glo, 72 h; Potency, µM (titrated, usually from 46.1 µM), most hits filed as cytotoxic; 400,000 compounds, 3.4% hits; note: nearly all actives have a fitted effect of over 60% in size
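Luminescent ATP read-out (CellTiter-Glo, 10 min) measures survival of drug-selected KB-V1 MDR cells after 72 h, 37 degrees C compound exposure. Medium: phenol-red-free DMEM, 10% FBS. Values from fitted concentration-response curves.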
HT1080NT lethal: kills 2HG-producing HT-1080-NT fibrosarcoma cells; HT-1080-NT fibrosarcoma viability, CellTiter-Glo ATP luminescence, 48 h; Potency, µM (series often up to 46.1 µM), for the others: at the top dose activity, negative = less viability, usual class: cytotoxic; AID 686970; 360,000 compounds, 1.6% hits;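 note: NT is the 2HG producing partner of a matched IDH1 knockdown line; 0% = DMSO-treated cells and -100% = media-only wells without cells; nearly all actives have a fitted effect of over 55% in size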
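Viability of the 2HG-overproducing fibrosarcoma line after 48 hours of compound exposure at 37 degrees C was determined by luminescence with CellTiter-Glo, and concentration-effect curves were then fitted and categorized.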
HT1080 IDH1KD tx: kills HT-1080 cells with IDH1 knockdown; HT-1080 IDH1 knockdown viability, ATP luminescence, 48 h; Potency, µM (series often up to 46.1 µM), for the others: at the highest dose activity, negative = toxicity, usual class: cytotoxic; 360,000 compounds, 2% hits;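 note: 0% = DMSO wells and -100% = cell-free medium wells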
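Cytotoxicity counter-line: IDH1KD HT-1080, 48 h, CellTiter-Glo. Curves classed by r2, magnitude and activity.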
TDP1 cell noCPT: qHTS for Inhibitors of human tyrosyl-DNA phosphodiesterase 1 (TDP1): qHTS in cells in absence of CPT. DT40 Tdp1-/- hTDP1 cells, no CPT, ATP luminescence, 48 h. Potency, µM (series often up to 46.2 µM), inactives show at the top dose activity change, negative = growth inhibition, hits mostly inhibitors. 420,000 compounds, 15% hits. AID 686978, 2013; note: nearly all actives have a fitted effect of over 55% in size
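Stably hTDP1-transfected Tdp1-null chicken DT40 cells were treated with library compounds minus camptothecin and grown for at least 48 hr at 37 °C, after which cellular ATP was quantified by luminescence.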
TDP1 cell CPT: growth inhibition of DT40 Tdp1-/-;hTDP1 cells with camptothecin (screen for TDP1 inhibitors); chicken DT40 Tdp1-/-;hTDP1 cells + 20 nM CPT, ATP luminescence, 48 h; Potency, µM (doses to about 46.2 µM), for inactives: at the highest dose activity change, negative = growth inhibition, most hits filed as inhibitors; 420,000 compounds, 12% hits; AID 686979; note: nearly all actives have a fitted effect of over 55% in size
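Chicken DT40 Tdp1-/- cells stably complemented with human TDP1 were seeded at 400 cells/well in medium containing 20 nM camptothecin, exposed to pin-transferred compounds, and grown at 37 °C for at least 48 hr. Viability was read as ATP luminescence.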
* = called active by the depositor; i = inactive; ? = inconclusive; . = not tested or not shown; ! = a repeat was not active; [ ] = dose if it differs, or a comment. Calls come from the whole dose curve; as a rule, active = well fitted curve in the direction sought with a large enough effect; inconclusive = small, poorly fitted or top-dose-only effect, or another doubt; inactive = no such curve, though single readings can be large; an effect the other way counts as inactive or inconclusive. Unless noted, % is set by controls: 0 for no effect and ±100 for the full control effect; potency is the fitted concentration of half-maximal effect.

SMILES	KB-3-1 tox	KB-V1 cytotox	HT1080NT lethal	HT1080 IDH1KD tx	TDP1 cell noCPT	TDP1 cell CPT
Cc1ccc(CNc2nc3ccc(Cl)cc3n3nnnc23)cc1	i	i	.	.	-9%	-9%
COc1ccc(CN2CCOc3ccc(C(O)c4cccnc4)cc3C2)c(F)c1 (configuration not stated)	.	.	.	.	?	1%[9.04 µM]
COC(=O)c1ccccc1NC(=O)Cn1c(=O)n(CCC(=O)NCc2ccc3c(c2)OCO3)c(=O)c2ccccc21	i	i	.	.	?	?
CCCOc1ccc(-c2nc[nH]c2[N+](=O)[O-])cc1	i	i	3%	22%	-4%	-8%
CCOC(=O)c1cccc(NC(=O)CSc2nc3cc4ccccc4cc3[nH]2)c1	i	i	.	.	23µM*	?
COc1ccccc1NC(=O)CSc1ccc2nnc(CCNC(=O)c3ccccc3)n2n1	?	i	-5%	1%	5%	1%
Cc1cccc(NC(=S)N2CCN(S(=O)(=O)c3cccc(F)c3)CC2)c1	i	i	-10%	-8%	-22%	-3%
CCCCCCN1CCN(C2CN(C3CCCCC3)S(=O)(=O)C2)CC1 (configuration not stated)	i	i	12%	1%	?	16µM*
CCn1c2ccccc2nc2cc3c(cc21)c(Cl)c(=O)c1ccccc13	?	i	?	21µM*	5.8µM*	8.2µM*
CCC(=O)c1ccc(N2CCN(C(=O)c3cccs3)CC2)c(F)c1	i	i	-1%	-1%	21µM*	?
O=C(NCCCN1CCOCC1)/C(=C/c1ccco1)NC(=O)c1ccccc1	i	?	11%	13%	-13%	-4%
CN(C(=O)c1ccc2c(Cl)c3c(nc2c1)CCC3)c1ccccc1F	i	i	.	.	29µM*	-17%
CCOc1ccccc1Nc1nnc(SCc2nnc(-c3cc(OC)c(OC)c(OC)c3)o2)s1	i	?	-6%	-14%	13µM*	?
COc1cccc(OC)c1C(=O)Nc1cccc(-c2nc3cc(C)cc(C)c3o2)c1	i	?	.	.	7.3µM*	13µM*
Cc1ccc(S(=O)(=O)N2[C@H](CC(=O)c3cccs3)OC[C@@H]2C(C)C)cc1	18µM*	18µM*	?	?	18µM*	?
CCN(CC)c1ccc(/C=C2\CCC(/C=C(\C#N)C(=O)Nc3ccccc3F)=C2N2CCOCC2)cc1	i	i	4%	3%	2.3µM*	6.5µM*
COc1ccc(S(=O)(=O)N2CCN(C(=O)c3cccnc3)CC2)cc1OC	i	i	-1%	2%	1%	-3%
COc1ncc2nc(-c3cccc(C#N)c3)c(=O)n(CCC#N)c2n1	.	.	.	.	-8%	7%
CCOC(=O)c1c(N)sc2c1CCN(Cc1ccccc1)C2	15µM*!	i	.	.	15µM*	?
COc1ccc(CNC(=O)CSc2nnc3c(n2)[nH]c2ccccc23)cc1	i	i	2%	1%	-21%	7%
Cc1cccc(N(CC(=O)NCCSc2ccc(Cl)cc2)S(C)(=O)=O)c1C	i	i	.	.	?	?
COCC(=O)N(C)C[C@H]1Oc2ncc(Br)cc2C(=O)N([C@@H](C)CO)C[C@H]1C	i	i	19%	12%	6%	2%
